Experimental findings from the supplement of paper PMC6555819 are described below.

Holding throughout (assay): PBM binding z-score (relative to random genomic background probes); higher = stronger binding; sequences stand for … in GC…GCGATTGACAGCGTAGAATGAAGG
The test system of test [1] is PPARg:RXRa DBDmut IVT, anti-RXR (DBD mutation: RXRa K156A/R161A, NR concentration 270 nM, RXRa partner concentration 90 nM). The gist of the method:
(§1)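 Regression normalization was applied to scanned fluorescence from custom Agilent 4×180K protein-binding microarrays. Before scanning, arrays were incubated 1 h with ligand-free nuclear receptor dimers, and binding was detected with antibodies against each partner (one per run). Binding z-scores use the random background probes as reference.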

Test [2] deals with PPARg:RXRa IVT, anti-PPARg (NR concentration 270 nM, RXRa partner concentration 90 nM). An outline of the steps: as §1
Test [3] concerns PPARg DBDmut:RXRa IVT, anti-PPARg (DBD mutation: PPARg1 K132A/R137A, NR concentration 270 nM, RXRa partner concentration 90 nM). An outline of the steps: as §1
Test [4] has as its system PPARg DBDmut IVT, anti-PPARg (DBD mutation: PPARg1 K132A/R137A, NR concentration 270 nM). An outline of the steps: as §1
Test [5] has as its system PPARg homodimer (NR concentration 180 nM). An outline of the steps: as §1
The subject of test [6] is PXR:RXRa (NR concentration 270 nM, RXRa partner concentration 90 nM). The gist of the method:
as §1

The subject of test [7] is PXR homodimer (NR concentration 270 nM). An outline of the steps: as §1
Test [8] concerns RARa:RXR (NR concentration 270 nM, RXRa partner concentration 90 nM). An outline of the steps: as §1
In test [9] the test system is RARa homodimer (NR concentration 270 nM). The gist of the method:
as §1

Test [10] relates to RARb:RXRa (NR concentration 270 nM, RXRa partner concentration 90 nM). The gist of the method: as §1
Test [11] has as its system RARb homodimer (NR concentration 270 nM). An outline of the steps: as §1
The subject of test [12] is RARg:RXRa (NR concentration 270 nM, RXRa partner concentration 90 nM). The gist of the method: as §1
Test [13] relates to RARg homodimer (NR concentration 270 nM). An outline of the steps:
as §1

For test [14], the system named is RXRa DBDmut IVT, anti-RXR (DBD mutation: RXRa K156A/R161A, NR concentration 90 nM). The gist of the method: as §1
The test system of test [15] is RXRa homodimer (NR concentration 180 nM). An outline of the steps: as §1
Test [16] deals with THRa:RXRa (NR concentration 90 nM, RXRa partner concentration 90 nM). The gist of the method: as §1
Test [17] deals with THRa homodimer (NR concentration 90 nM). The gist of the method:
as §1

In test [18] the test system is VDR homodimer (NR concentration 270 nM). The gist of the method: as §1

For the sequence CCTAGTTGGTCAGGCGGTCACACACCGGATATGA, the PBM binding z-score in test [1] was 0.37; in test [2] it was 0.945; in test [3] it was -0.344; in test [4] it was -0.024; in test [5], 0.926; in [6], 0.0317. The PBM binding z-score was 0.384 in test [7]; -0.0122 in test [8]; 0.796 in test [9]; 1.75 in [10]; 2.12 in [11]; 1.41 in test [12]. In addition, the PBM binding z-score is 1.67 in [13]; -0.336 in [14]; 0.344 in test [15]; 0.232 in test [16]; 0.129 in test [17]; 0.3 in [18].
Take CGTCCAAGGTCAGAGGGGTCAGTGAATGCCGAGT: the PBM binding z-score in [1] is 2.84; in test [2], 3.28; in test [3], -0.262; in test [4], 0.193; in test [5] it was 5.46; in test [6], 6.03. Also, the PBM binding z-score in test [7] is 9.87; in test [8] it was 6.26; in test [9] it was 2.33; in test [10], 5.24; in [11] it was 5.33; in [12], 6.54. For the same sequence, the PBM binding z-score in [13] turned out to be 7.18; in test [14] it was 3.32; in test [15] it was 6.41; in test [16], 4.28; in [17] it was 2.82; in test [18] it was 5.91.
As to ACTAGCCGGCCAAGGGTCACTCAAGATTAGTCCG, the PBM binding z-score in test [1] is -0.188; in test [2], 2.25; in test [3], -0.122; in test [4] it was -1.13; in test [5], 0.922; in test [6], 3. The PBM binding z-score in test [7] is -0.135; in [8] it was 3.82; in [9], -0.211; in [10], 3.41; in [11], 3.6; in [12], 3.96. Also, the PBM binding z-score in test [13] was 3.47; in test [14], -0.0861; in test [15], 3.65; in [16], 2.5; in [17], 0.383; in test [18] it was 0.509.
Turning to ATCTCTAGGTAAGACTCAGGTCAGTGAAGAACGC, the PBM binding z-score was 1.9 in test [1]; 1.67 in test [2]; 0.483 in [3]; 1.13 in test [4]; 1.65 in [5]; 0.724 in test [6]. The PBM binding z-score in test [7] was 0.764; in test [8], 0.911; in test [9], 0.98; in test [10], 1.62; in test [11], 2.52; in test [12], 1.49. Besides, the PBM binding z-score in [13] worked out at 1.35; in test [14] it was 0.359; in test [15] it was 0.773; in test [16], 2.67; in test [17], 2.37; in test [18], 0.803.
Consider CGAACGAGGGCATCAGTTGATAGCAAATGCCGAT, for which the PBM binding z-score was 2.85 in test [1]; 1.94 in [2]; -0.013 in test [3]; -0.142 in test [4]; -0.115 in [5]; 0.166 in test [6]. The PBM binding z-score is 0.152 in test [7]; 0.224 in test [8]; -0.261 in test [9]; 2.03 in [10]; 0.822 in [11]; 0.928 in [12]. Further, the PBM binding z-score in [13] is 1.83; in test [14], 2.49; in [15], 0.686; in test [16], 0.964; in test [17], -0.293; in test [18], 1.48.
For AGAATGAGGTTATAAGTAGATCAGGGAAGAAAGT, the PBM binding z-score in [1] was 3.03; in [2], 2.5; in [3], 0.674; in [4], 0.782; in [5], 1.83; in [6], 1.47. The PBM binding z-score in [7] worked out at 0.923; in test [8] it was 1.88; in [9] it was 0.571; in [10], 1.25; in test [11], 0.89; in [12] it was 1.35. Further, the PBM binding z-score was 0.794 in test [13]; 1.41 in test [14]; 2.12 in test [15]; 2.1 in [16]; 0.689 in test [17]; 1.09 in test [18].
Consider TCTCGGAGGACACGAAGGTCGGAGCTTTCCAGAG, for which the PBM binding z-score in test [1] is 1.25; in test [2], 0.119; in test [3], -2.18; in test [4] it was -1.55; in [5] it was -0.462; in test [6] it was 0.265. The PBM binding z-score in test [7] was -0.139; in test [8] it was 0.366; in test [9], -1.24; in test [10], 1.81; in test [11], 1.42; in test [12] it was 1.23. Besides, the PBM binding z-score was determined as 1.5 in test [13]; 0.608 in test [14]; 0.322 in [15]; 1.64 in test [16]; 0.121 in [17]; 0.0854 in test [18].
Consider GCTAGCAGGCCATTTGGTTCACTCAATGACGGGC, for which the PBM binding z-score is 1.03 in [1]; -0.11 in [2]; -0.667 in test [3]; -0.975 in [4]; -0.906 in test [5]; -0.151 in test [6]. Besides, the PBM binding z-score in test [7] is 0.221; in [8] it was -0.572; in test [9], -0.886; in test [10], 0.187; in test [11], -0.301; in test [12] it was -0.115. Moreover, the PBM binding z-score in test [13] is -0.168; in [14] it was 0.552; in test [15] it was -0.107; in test [16], -0.195; in [17] it was -0.949; in test [18], 1.2.
